# Screening results as filed in PubChem.
# Shown are actives, neighbours in structure and some others; about 10% of the full set was active somewhere.
# HP1b chromo inh – HTS for Inhibitors of HP1-beta Chromodomain Interactions with Methylated Histone Tails; Chromobox protein homolog 1 (Homo sapiens), P83916; AlphaScreen HP1-beta / biotin-H3K9me3 peptide binding; Potency, µM (highest dose often 114 µM), most hits filed as inhibitors; hit rate 0.56% among 390,000; AID 540317, 2011; further: nearly all actives have a fitted effect of over 70% in size
#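 Compound inhibition of the preformed complex between 50 nM HP1-beta and 50 nM biotinylated H3K9me3 peptide was read by AlphaScreen. Buffer was PBS pH 7.4 with 0.01% Tween-20. Incubations ran 30 min at room temperature, with 10 ug/mL donor/acceptor beads.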
# GLS inh – qHTS for Inhibitors of Glutaminase (GLS). Glutaminase kidney isoform, mitochondrial (Homo sapiens), O94925. Potency, µM (titrated, usually from 45.5 µM), actives largely listed as inhibitors. GLS enzymatic activity, qHTS titration. hit rate 0.21% among 410,000
#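 Compounds were pin-transferred onto hKGA, after which L-glutamine (1 mM solution) and a detection mix of glutamate oxidase, HRP and Amplex Red were added. Initial and 30 min RT fluorescence reads were collected.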
# L3MBTL1 block – qHTS Assay for the Inhibitors of L3MBTL1; Lethal(3)malignant brain tumor-like protein 1 (Homo sapiens), Q9Y468; AlphaScreen L3MBTL1–H3K9me1 peptide binding; Potency, µM (series often up to 57.1 µM), most hits filed as inhibitors; hit rate 0.66% among 230,000; AID 485360, 2010; further: nearly all actives have a fitted effect of over 60% in size
#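 Read-out is AlphaScreen signal from streptavidin donor and nickel chelate acceptor beads (10 ug/mL final each) bridging L3MBTL1 (50 nM) and biotinylated K9-monomethylated H3(1-15) peptide (75 nM), after 30 min compound exposure at room temperature.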
# JMJD2A Tudor – qHTS Assay for Inhibitors of JMJD2A-Tudor Domain; AlphaScreen JMJD2A-Tudor / H3K4me3 peptide binding; hit rate 4.4% among 390,000; Potency, µM (top dose mostly 114 µM), hits mostly inhibitors; AID 504339, 2011; further: nearly all actives have a fitted effect of over 50% in size
# Target sequence (O75164 whole entry, looked up, the tested form may be a part): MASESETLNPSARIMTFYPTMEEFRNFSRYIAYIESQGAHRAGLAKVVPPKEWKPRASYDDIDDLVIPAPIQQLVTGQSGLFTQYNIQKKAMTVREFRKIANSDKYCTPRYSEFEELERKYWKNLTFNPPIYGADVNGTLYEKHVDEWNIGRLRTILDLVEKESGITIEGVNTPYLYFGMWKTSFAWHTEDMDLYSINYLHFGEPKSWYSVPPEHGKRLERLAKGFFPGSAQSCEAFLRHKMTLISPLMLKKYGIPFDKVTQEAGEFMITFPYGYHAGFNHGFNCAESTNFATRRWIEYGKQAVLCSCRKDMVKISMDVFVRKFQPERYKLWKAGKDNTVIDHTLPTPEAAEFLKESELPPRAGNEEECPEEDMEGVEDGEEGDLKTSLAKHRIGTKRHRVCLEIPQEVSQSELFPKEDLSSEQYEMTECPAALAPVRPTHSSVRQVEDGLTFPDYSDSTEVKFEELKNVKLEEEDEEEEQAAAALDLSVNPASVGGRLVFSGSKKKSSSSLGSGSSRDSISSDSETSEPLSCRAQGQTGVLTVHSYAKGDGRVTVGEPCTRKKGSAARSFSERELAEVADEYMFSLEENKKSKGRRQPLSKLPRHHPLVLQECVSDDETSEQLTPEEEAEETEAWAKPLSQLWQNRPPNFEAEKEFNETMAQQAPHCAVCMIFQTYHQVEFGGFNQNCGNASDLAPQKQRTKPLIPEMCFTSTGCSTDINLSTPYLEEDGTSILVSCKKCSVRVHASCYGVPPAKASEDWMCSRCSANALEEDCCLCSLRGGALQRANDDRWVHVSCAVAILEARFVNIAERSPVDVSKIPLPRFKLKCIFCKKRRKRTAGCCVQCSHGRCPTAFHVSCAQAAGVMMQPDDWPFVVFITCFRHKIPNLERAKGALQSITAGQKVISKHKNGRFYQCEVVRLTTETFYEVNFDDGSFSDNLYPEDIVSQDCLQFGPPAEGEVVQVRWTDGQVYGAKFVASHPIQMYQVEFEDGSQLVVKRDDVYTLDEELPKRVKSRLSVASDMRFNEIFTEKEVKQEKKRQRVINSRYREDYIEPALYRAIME
# BAZ2B inh – qHTS Assay for Inhibitors of BAZ2B. AlphaScreen BAZ2B-H3K14Ac peptide displacement. Potency, µM (highest dose often 114 µM), hits mostly inhibitors. hit rate 4.4% among 360,000; further: nearly all actives have a fitted effect of over 60% in size
#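 BAZ2B 50 nM plus b-H3(5-23)K14Ac 50 nM, PBS pH 7.4/0.01% Tween-20, 30 min RT; compound added (max 110 uM), 30 min RT; streptavidin donor/Ni-chelate acceptor beads 10 ug/mL final, 20 min dark; AlphaScreen read.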
# G9a inh – qHTS Assay for Inhibitors of Histone Lysine Methyltransferase G9a; AID 504332, 2011; G9a H3K9 monomethylation, AlphaScreen, 2 h; Potency, µM (doses to about 102 µM), usual class: inhibitors; hit rate 8.8% among 350,000; further: nearly all actives have a fitted effect of over 75% in size
#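 Enzyme 20 nM + cpd, 15 min RT; add b-H3K9 pep 500 nM / SAM 20 uM; 2 h RT; anti-H3K9me1 Ab 0.5 ug/mL + SA donor / anti-rabbit acceptor beads 20 ug/mL each, 10 min; AlphaScreen read.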
# Numbers stand for hits; n = inactive; u = inconclusive; x = no result shown; ! = not active in a repeat; [ ] = dose if it differs, or a comment. The call rests on the fitted dose curve; in most records, active means well fitted curve in the direction sought with a large enough effect; inconclusive means small, poorly fitted or top-dose-only effect, or another doubt; inactive means no such curve, though single readings can be large; an effect the other way counts as inactive or inconclusive.
SMILES,HP1b chromo inh,GLS inh,L3MBTL1 block,JMJD2A Tudor,BAZ2B inh,G9a inh
COC(=O)C1=C(c2ccc3ccccc3c2)C[C@@H]2CC[C@H]1N2C(=O)NCc1ccco1,n,n,n,u,50.1µM,n[0.501 µM]
CCN(CC)CCOC(=O)C(O)(c1ccccc1)c1ccccc1,n,n,n,n,n,n
C#C[C@]1(O)CC[C@H]2[C@@H]3CCC4=CC(=O)CCC4(C)[C@H]3CCC21C (stereo partly drawn),x,n,x,x,x,n
NCCc1cccc(O)c1,x,x,x,x,x,n
Cc1cccc(N2CCN(C(=O)C34CC5CC(CC(C5)C3)C4)CC2)c1C,n,n,x,n,n,1.6µM
COc1ccc(C)cc1NC(=O)N(Cc1ccc2c(c1)OCO2)C1CCN(Cc2ccccc2)CC1,n,n,x,u,u,u
O=C(c1ccco1)N1CCC[C@@]2(CCN(Cc3ccncc3)C2)C1,x,x,x,x,x,n[12.7 µM]
CN1CCC2(CC1)CCN(C(=O)Oc1ccccc1)CC2,x,x,x,x,x,n[12.7 µM]
CN1C(=O)/C(=C\c2ccc(N3CCCCCC3)cc2)C(=O)NC1=S,n,n,n,u,u,28.2µM
CC(C)N(CC[C@@](C(N)=O)(c1ccccc1)c1ccccn1)C(C)C,x,n,x,x,x,n[12.7 µM]
COc1ccc(/C=C2/C(=O)NC(=O)N(Cc3ccco3)C2=O)cc1,x,x,8.91µM,x,31.6µM,10µM
COc1ccc(N/N=C/c2c(O)n(-c3ccc(C)c(C)c3)c(=O)[nH]c2=O)cc1,n,n,n,35.5µM,n,1µM
N#C/C(=C/c1ccc(O)c(O)c1)C(N)=S,x,x,x,x,x,7.52µM
CC(C)Cn1c(-c2cccc(S(=O)(=O)N3CCOCC3)c2)n[nH]c1=S,n,n,n,7.08µM,x,x
CC(C)[C@@]1(NC(=O)[C@H]2C[C@H]3c4cccc5[nH]cc(c45)C[C@@H]3N(C)C2)O[C@]2(O)[C@H]3CCCN3C(=O)CN2C1=O (tested in a mixture with another compound),x,n,x,x,x,x
CCCCOc1ccc(CC2C(=O)N(C)C(=O)N(C)C2=O)cc1,n,n,u,n,n,n
COc1cc(C=C2C(=O)NC(=O)NC2=O)cc(OC)c1OC,n,n,n,n,n,n[2.33 µM]
CN1C(=O)/C(=C\c2ccc(N3CCCCC3)o2)C(=O)NC1=S,n,n,n,n,n,31.6µM
O=C1NC(=S)NC(=O)C1=Cc1ccc(OCC(=O)N2CCCC2)cc1,u,u,x,45µM,u,14µM
Cc1[nH]c2ccc(O)cc2c1CCN,n,n,n,u,n,3.55µM
O=C1C=CC2C3C(=O)N(c4ccccc4)C(=O)C3C1N2Cc1ccccc1 (stereo not drawn),n,n,x,n,x,x
COC(=O)[C@]1(C)N[C@H](CN(C)S(=O)(=O)c2ccc(-c3ccccc3)cc2)[C@@H]2C(=O)N(Cc3ccccc3)C(=O)[C@@H]21,n,n,n,n,x,x
CC1CCN(C(CC(=O)c2ccccc2)C(=O)c2ccccc2)CC1 (stereo not drawn),u,u,x,20µM,x,x
COc1ccc2[nH]c3c(c2c1)CCN=C3C,n,n,n,35µM,45µM,8.9µM
CCOP(=O)(OCC)/C(=N/OC(=O)c1ccc(Cl)cc1Cl)C(N)=O,n,n,n,n,n,50µM
SMILES,HP1b chromo inh,GLS inh,L3MBTL1 block,JMJD2A Tudor,BAZ2B inh,G9a inh
Cc1c(Cl)cccc1NC(=O)CN1C(=O)C(C)N=C(c2ccccc2)c2ccccc21 (stereo not drawn),n,n,x,n,x,n
O=C1NC(=O)C(=Cc2ccc(-c3ccc(F)cc3O)o2)C(=O)N1,n,n,u,u,56.2µM,7.08µM
c1ccc2c(c1)c1cccc3ccc4cccc2c4c31,n,n,n,n,n,n[0.501 µM]
O=C(Oc1ccccc1)N1CCC2(CC1)CCN(C(c1ccccc1)c1ccccc1)CC2,x,x,x,x,x,n[12.7 µM]
NC(CP(=O)(O)O)C(=O)O (stereo not drawn),x,x,x,x,x,26.7µM!
Cc1nnc(NC(=O)c2cccn(Cc3ccccc3F)c2=O)s1,n,n,x,n,n,u
COC(=O)C1=C(C)N(Cc2ccco2)C(=O)/C1=C\c1ccc(N(C)C)cc1,n,n,n,15.8µM,u,u
CCCCCCCCc1[se]c2ccccc2c1[Se]c1ccccc1,x,x,x,x,x,n
CO/C1=C\C(C)=C\[C@@H](C)[C@@H](O)[C@H](C)C/C(C)=C/C=C/[C@H](OC)[C@H]([C@@H](C)[C@@H](O)[C@H](C)[C@H]2C[C@@H](O)[C@H](C)[C@@H](C(C)C)O2)OC1=O,x,x,x,x,x,n
CCc1ccc(CNC(=O)C2CCN(C(=O)c3ccc(-n4c(C)cc5ccccc54)s3)CC2)cc1,n,n,x,n,u,n
COC(=O)c1ccc(Cl)c(NC(=O)CN2CCN(Cc3ccccc3)CC2)c1,n,n,n[11.4 µM],n,n,11.2µM
COc1cc2c(ccc3c4cc(OC)c(OC)cc4c[n+](C)c23)cc1O,n,n,x,n,x,x
O=C1C(c2ccccc2)=C(N2CC2)c2ccccc21,20µM,n,n,44.7µM,35.5µM,39.8µM
O=c1c2ccccc2nc(CNc2ccccc2)n1-c1ccccc1,n,n,n,n,n,31.6µM
O=C1NC(=O)C(Nc2ccc(Cl)c(Cl)c2)C(=O)N1,n,n,x,32µM,x,x
C=CCn1c(O)c(C(CC)=NCCN2CCOCC2)c(=O)[nH]c1=O,n,n,n,n,u,40µM
CCc1ccc(N2C(=O)NC(=O)/C(=C\c3cc(C)n(-c4cc(C(=O)O)cc(C(=O)O)c4)c3C)C2=O)cc1,n,n,x,50.1µM,70.8µM,35.5µM
CC(=O)c1cccc(OCC(O)CN2CC=C(c3ccccc3)CC2)c1 (stereo not drawn),n,n,n,2.82µM,70.8µM,u
O=P(/C(=N/O)N1CCCCC1)(N1CCOCC1)N1CCOCC1,n,n,n,n,n,56.2µM
Nc1ccc2c3c(cccc13)-c1ccccc1-2,n,u,x,n,x,x
Nc1ccccc1,x,n,x,x,x,x
C=CCn1c(O)c(C(CC)=Nc2ccccc2NC(=O)CC)c(=O)[nH]c1=O,n,n,n,n,u,u
CCNc1cc(N2CCN(C)CC2)ccc1[N+](=O)[O-],n,n,u,n,n,n
